# From PubChem BioAssay (NCI)
# About 83,000 compounds went through this panel and 20% of them were active in at least one assay; those are over-represented in the sample as a whole.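 96-well plates, one dose, 48 hours. Percent growth reported; active if below 10.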 Unmarked numbers belong to inactive results. The source made the active and inactive calls.
# Tested on: HCT-15 colon
# Experiment: NCI-60 one-dose screen, 48 h (100 = growth as untreated, 0 = no growth, -100 = all killed)
# Conditions: 10 µM unless noted
# Procedure: Growth inhibition of the HCT-15 human tumor cell line is measured as a screen for anti-cancer activity. Cells are grown in 96 well plates and exposed to the test compound for 48 hours. Compounds are tested at a single concentration, which is 10^-5 M for most compounds. The reported endpoint is percent growth (GI% or GIPRCNT), where numbers from 0 - 100% represent growth inhibition, and numbers from -100% - 0 represent cell death. For example, a value of 40 represents 60% growth inhibition. A value of 0 means no net growth occurred over the course of the experiment. A value of -40 indicates 40% of cells at the beginning of the experiment died by the end of the experiment. A value of -100 means all cells are dead at the end of the experiment.
# NCI-60 Human Tumor Cell Lines Screen was performed using the standard one-dose NCI protocol, which is described in more detail at https://dtp.cancer.gov/discovery_development/nci-60/default.htm.
# Compounds with GIPRCNT values below 10 were considered active. Activity score was based on GIPRCNT using the following formula: […]
# Score is 0 for GIPRCNT values of 100 or above, 50 for GIPRCNT values of 0, and 100 for GIPRCNT values of -100.
row,SMILES,growth
1,Cc1nc2ncccc2nc1Nc1ccc(S(=O)(=O)Nc2cncs2)cc1,115%
2,N#Cc1c(Nc2ccccc2)nc2n(c1=O)-c1ccccc1Sc1ccccc1-2,90.3%
3,Cc1cc(C)n(-c2nnc3n2N=C(c2ccc(-c4ccccc4)cc2)CS3)n1,36%
4,CCCCOc1ccc(/C=C2/SC(N3CCOCC3)=NC2=O)cc1OCC,98.6%
5,O=c1[nH]c(Nc2ccc(S(=O)(=O)O)cc2)nc2nc(Nc3ccc(NC(=S)Nc4ccccc4)cc3)nc(-c3ccc(O)cc3O)c12,105%
6,COc1cc(C(=O)/C=C/c2c(C)n([O-])c3ccc(C(F)(F)F)cc3[n+]2=O)cc(OC)c1OC,86.1%
7,Clc1cc2c(nn1)Nc1ccccc1S2,101%
8,Cc1ccc(S(=O)(=O)NCCNc2cc(-c3cn(C(C)(C)C)nc3-c3cccc(O)c3)ccn2)cc1,31.1%
9,O=[N+]([O-])c1cccc(-c2nc3sccn3c2-c2ccnc(NCCCNS(=O)(=O)c3ccc(Cl)cc3)n2)c1,35.2%
10,Cc1ccc(-c2nc(C#N)c(S(=O)(=O)n3nc(-c4ccccc4)cc3N)o2)cc1,67.6%
11,COc1ccc(/C=C2\Oc3cc(OCCCN4CCCC4)ccc3C2=O)cc1,26.3%
12,CC(O)CN1CCCCC1 (stereo not given),107%
13,Cc1ccc(S(=O)(=O)n2cc(C(=O)C(=O)N3CCOCC3)c3ccccc32)cc1,96.6%
14,CN1C(=O)N(C)C2C1NN=c1s/c(=C\C=C\c3ccccc3)c(=O)n12 (stereo not given),32.4%
15,COc1cc(-c2nn(-c3cccc(NC(=O)c4cccc(C(F)(F)F)c4)c3)cc2-c2ccncc2)ccc1Cl,12.8%
16,COc1ccc(S(=O)(=O)Nc2cc(/C=C\c3cc(OC)c(OC)c(OC)c3)cc(OC)c2OC)cc1,15%
17,CCN1CCN(CC(=O)N2c3cccc4cccc(c34)N(C(=O)CN3CCN(CC)CC3)C2c2cn(-c3ccccc3)nc2-c2cccc([N+](=O)[O-])c2)CC1,-45.5% (active)
18,COc1ccc2c(c1)[nH]c(=O)c1c3cccc(F)c3cn21,9.78% (active)
19,COc1ccc2c(c1)[nH]c(=O)c1c3cc(C)c(C)cc3cn21,-87.5% (active)
20,CCCOC(=O)n1cccc1,107%

row,SMILES,growth
1,COc1ccc(Nc2[nH]n3c(=O)cc(C)nc3c2C(N)=O)c(OC)c1,102%
2,Nc1ncnc2c1c(-c1ccc(Oc3ccccc3)cc1)nn2C[C@@H]1SSC[C@@H]1O,64.6%
3,COc1cc(NC(N)=NCCC(C)(C)Oc2ccc(C(F)(F)F)cc2)ncc1C#N,-70.7% (active)
4,COc1ccc(N2CCN(Cc3cc(C(=O)/C=C/c4c[nH]c5ccccc45)ccc3O)CC2)cc1,98.7%
5,Cc1ccc2nc(Cl)cc(=O)n2c1,102%
6,CCO/C=N/C1=C(C#N)C(c2ccc(Cl)cc2)c2c(c3ccccc3n(C)c2=O)O1 (stereo not given),41.1%
7,O=C1NN(C(=O)c2ccc(Cl)cc2)C(c2ccccc2)=N/C1=C\c1ccc(F)cc1,72.4%
8,COc1ccc(C2=Nn3c(nnc3-n3nc(C)cc3C)SC2)cc1,17.1%
9,O=C(Nc1cccc(-n2cc(-c3ccncc3)c(-c3ccc(Cl)c(O)c3)n2)c1)c1ccccc1,58.2%
10,CCC(=O)Oc1ccc(/C(=C(/C)Cc2cccc(OC)c2)c2ccc(OCCN(C)C)cc2)cc1,48.2%
11,CC12CCC3C4(C)COC(c5ccccc5Cl)OC4CCC3(C)C1CC(C1=CCOC1=O)O2 (stereo not given),41.2%
12,Nc1nnc(-c2ccc3ccccc3c2O)o1,78.6%
13,Cn1c(=O)cc(NC(=O)CN2CCN(c3cc4c(cc3F)c(=O)c(C(=O)O)cn4C3CC3)CC2)[nH]c1=O,99%
14,CCc1ccc(-c2ccc(=O)n(-c3ccc(S(N)(=O)=O)cc3)n2)cc1,29.7%
15,OCCCCCCNc1ncnc2cc(Cl)ccc12,101%
16,O=C(CN1CCN(c2cc3c(cc2F)c(=O)c(C(=O)N/N=C/c2ccccc2O)cn3C2CC2)CC1)N/N=C\c1ccccc1O,18.4%
17,C=C1CC2(OC1=O)C(=O)N(CCCN1C(=O)C3(CC(=C)C(=O)O3)c3ccccc31)c1ccccc12 (stereo not given),-28.1% (active)
18,COc1ccc(-c2c(-c3cc(OC)c4c(c3)OCO4)noc2N)cc1,14.2%
19,C=C[C@@H]1C[C@@H]2Cc3ccccc3N1O2,107%
20,COc1cc(-c2nn(-c3cccc(NC(=O)c4ccc(Cl)c(C(F)(F)F)c4)c3)cc2-c2ccncc2)ccc1Cl,51.7%
